# Reference: PubChem BioAssay (NCATS)
# Records with an inconclusive call do not appear. Where a call stands in place of a potency, no number is given. Unmarked numbers belong to inactive results. Calls of active or inactive are those of the source. Calls come from the whole dose curve; as a rule, active = well fitted cell-killing curve with a large enough effect; inconclusive = small, poorly fitted or top-dose-only effect, or effect the other way; inactive = flat fitted curve, though single readings scatter.
# System: HeLa
# Assay: Primary qHTS to identify gynecologic anti-cancer compounds using libraries of approved drugs and bioactive compounds (AID 1345084); note: nearly all actives have a fitted effect of over 55% in size
# Conditions: Gynecologic cancer cell panel viability, ATPlite luminescence, 48 h; series mostly up to 57.5 µM
# Summary of the method: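 Cells, 1,000 per well, were allowed to settle for 16 h at 37 C before compound addition. Five concentrations were tested for 48 h, and viability was read by ATPlite luminescence after 15 min at room temperature.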
SMILES,Potency,"activity change, negative = cytotoxicity"
C/C=C(\C)C(=O)O[C@H]1[C@@H](O[C@]2(COC(=O)CC(C)C)O[C@H](COC(=O)C(C)CC)[C@@H](OC(C)=O)[C@@H]2O)O[C@H](COC(C)=O)[C@@H](O)[C@@H]1O (stereo partly drawn),inactive,–
C=C(C(=O)O)C1CC2=C(C)CCCC2(C)C[C@@H]1O (stereo partly drawn),inactive,–
O=C(NCc1ccc(F)cc1)C(=O)c1c[nH]c2ccccc12,inactive,–
C/C(=C\C=C\C(C)C1CCC2(C)C3CCC4C(C)(C)C(=O)CCC45CC35CCC12C)C(=O)O (stereo not drawn),inactive,–
C/C(=C\CCC(C)CCO)C(=O)OC1(C)CCC2C(C(=O)O)=COC(OC3OC(CO)C(O)C(O)C3O)C21 (stereo not drawn),inactive,–
CC(=O)O[C@@H]1[C@@H](OC(=O)/C=C/c2ccccc2)[C@@H](OC(C)=O)[C@H](O[C@H]2[C@@H]3C=CO[C@@H](O[C@@H]4O[C@H](CO)[C@@H](O)[C@H](O)[C@H]4O)[C@@H]3[C@@]3(CO)O[C@@H]23)O[C@H]1C,inactive,–
CCN(CC)Cc1ccc(C(=O)N(CCc2ccccc2OC)[C@@H]2CCNC2)cc1,inactive,–
O=C1OCc2cc3cccc(O[C@@H]4O[C@H](CO)[C@@H](O)[C@H](O)[C@H]4O)c3c(O)c21,inactive,–
N#Cc1ccc(C(=O)N2CCC3(CC2)N=C(N)c2c(F)ccc(F)c2N3)cn1,inactive,–
CCCCc1ccc(C(=O)Nc2cc(-c3ccc(Cl)cc3)nn2-c2ccc(Cl)cc2)cc1,inactive,–
O=C(C(c1ccccc1)c1ccccc1)N1CCN(CC(O)COc2cccc3ncccc23)CC1 (stereo not drawn),inactive,–
CC(C)c1cc2c(c(O)c1O)[C@@]13CCCC(C)(C)[C@@H]1[C@H](OC3=O)C2=O,inactive,–
CC(C)CNCc1ccc(-c2ccccc2S(=O)(=O)N2CCCC2)cc1,inactive,–
Nc1nc2c(c(N3CCNCC3)n1)CCC1=C2[C@@H]2CCCC[C@@H]2O1,inactive,–
CC1(C)CC[C@]2(C(=O)O)CC[C@]3(C)C(=CCC4[C@@]5(C)CC[C@H](O[C@@H]6O[C@H](C(=O)O)[C@@H](O[C@@H]7OC[C@@H](O)[C@H](O)[C@H]7O)[C@H](O)[C@H]6O)C(C)(C)C5CC[C@]43C)C2C1O (stereo partly drawn),inactive,–
N[C@H]1Cc2ccccc2N(O)C1=O,inactive,–
C=C1CCC2C(C)(C)C(O)CCC2(C)C1CCC(C)CCOC(C)=O (stereo not drawn),inactive,–
CC(C)(C)NS(=O)(=O)c1cncc(-c2cc(F)c3nc(N)nn3c2)c1,inactive,–
C/C=C/C=C/C(O)=C1\C(O)=C(C)C(=O)[C@@]2(C)OC(=O)[C@@](C)(NC(=O)/C=C/C(=O)O)[C@@H]12,inactive,–
C[C@@H]1CCC2C(C)(C)[C@H](O)CC[C@]2(C)[C@@]12Cc1c(O)cc3c(c1O2)CN([C@@H](CCC(=O)O)C(=O)O)C3=O (stereo partly drawn),inactive,–
C/C=C/C=C/C(O)=C1\C(=O)[C@]2(C)C3C(C(=O)CC/C=C/C)=C(O)C4(C)C1[C@]1(C)O[C@@]4(O)[C@@]3(C)O[C@@]12O,inactive,–
C[C@@H]1O[C@@H](O[C@H]2[C@H](OC(=O)[C@]34CCC(C)(C)C[C@H]3C3=CCC5[C@@]6(C)C[C@H](O)[C@H](O[C@@H]7O[C@H](CO)[C@@H](O)[C@H](O)[C@H]7O)[C@@](C)(CO)C6[C@H](O)C[C@@]5(C)[C@]3(C)CC4)OC[C@H](O)[C@@H]2O)[C@H](O)[C@H](O)[C@H]1O[C@@H]1OC[C@@H](O)[C@H](O[C@@H]2OC[C@](O)(CO)[C@H]2O)[C@H]1O (stereo partly drawn),–,4.34% [at 6.55 µM]
C1CCC[C@H]2CCCN3CC[C@@H](CCCCCC[C@@H]4CCCN5CC[C@@H](CC1)O[C@@H]45)O[C@@H]23,–,18.4% [at 0.155 µM]
Cc1[nH]c2ccccc2c1C1=C(NCCc2ccc(F)cc2)C(=O)N(C)C1=O,inactive,–
OC[C@H]1O[C@@H](O[C@H]2[C@H](OCCc3ccccc3)O[C@H](CO)[C@@H](O)[C@@H]2O)[C@H](O)[C@@H](O)[C@@H]1O,inactive,–
C=C1[C@@H]2CC[C@@H]3[C@@](CCC4C(C(=O)O)(C(=O)O)C[C@@H](O[C@@H]5O[C@H](CO)[C@@H](O)[C@H](O)[C@H]5OC(=O)CC(C)C)C[C@]43C)(C2)[C@H]1O (stereo partly drawn),inactive,–
CC(=O)C1=C(C)N(c2cccc(C(F)(F)F)c2)C(=O)N[C@H]1c1ccc(C#N)nc1,–,11% [at 11.6 µM]
CC(CCC1(O)OC2CC3C4CCC5CC(O[C@@H]6O[C@H](CO)[C@@H](O)[C@H](O)[C@H]6O[C@@H]6O[C@@H](C)[C@H](O)[C@@H](O)[C@H]6O)C(O)CC5(C)C4CCC3(C)C2C1C)CO[C@@H]1O[C@H](CO)[C@@H](O)[C@H](O)[C@H]1O (stereo partly drawn),–,3.09% [at 11.6 µM]
